Test results reported in PubChem BioAssay (NCATS).
Inconclusive results are not listed. The source made the active and inactive calls. Calls come from the whole dose curve; as a rule, active = well fitted cell-killing curve with a large enough effect; inconclusive = small, poorly fitted or top-dose-only effect, or effect the other way; inactive = flat fitted curve, though single readings scatter.

Test system: OV90
Test: Primary qHTS to identify gynecologic anti-cancer compounds using libraries of approved drugs and bioactive compounds (AID 1345084); note: nearly all actives have a fitted effect of over 55% in size
Conditions: Gynecologic cancer cell panel viability, ATPlite luminescence, 48 h; series mostly up to 57.5 µM; activity change, negative = cytotoxicity: at the top concentration
In short: (§1)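 Five-point cytotoxicity, 48 h drug exposure at 37 C, 5% CO2, on cells seeded 16 h beforehand. ATP content read by ATPlite luminescence.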
% is set by controls: 0 for no effect and ±100 for the full control effect.

Row | SMILES | activity change, negative = cytotoxicity
1 | C[C@H]1[C@H](C)CC[C@]2(C(=O)O)CC[C@]3(C)C(=CC[C@@H]4[C@@]5(C)C[C@@H](O)[C@H](O)[C@@](C)(CO)[C@@H]5CC[C@]43C)[C@H]12 | 3.7% (inactive)
2 | COc1cc(C[C@H]2COC(=O)[C@@H]2Cc2ccc(O)c(OC)c2)ccc1O | 13.1% [at 38.5 µM] (inactive)
3 | COC(=O)C1=CO[C@@H](O[C@@H]2O[C@H](CO)[C@@H](O)[C@H](O)[C@H]2O)[C@@H]2[C@@](C)(O)[C@@H](O)C[C@]12O | 14% [at 25.3 µM] (inactive)
4 | C/C(=C\CCC(C)(O)c1ccc(C)cc1)C(=O)O (stereo not drawn) | 2.97% (inactive)
5 | C/C=C(\C)C(=O)O[C@H]1[C@H](O)[C@]2(COC(C)=O)[C@H](O)C[C@]3(C)C(=CCC4[C@@]5(C)CC[C@H](O[C@@H]6O[C@H](C(=O)O)[C@@H](O[C@@H]7O[C@H](CO)[C@@H](O)[C@H](O)[C@H]7O)[C@H](O)[C@H]6O[C@@H]6O[C@H](CO)[C@@H](O)[C@H](O)[C@H]6O)[C@](C)(CO)C5CC[C@]43C)[C@@H]2CC1(C)C (stereo partly drawn) | -1.43% [at 11.6 µM] (inactive)
6 | COC1=Cc2c(nc3n(c2=O)C(C)C(=O)NC3(O)C(C)C)OC=C1 (stereo not drawn) | -3.86% [at 38.5 µM] (inactive)
7 | COc1c(C(CC(C)C)OC(C)=O)ccc(Oc2c(O)cc(C)cc2/C=C/C(C)=O)c1C(=O)O (stereo not drawn) | 0.311% [at 25.3 µM] (inactive)
8 | COc1cc(O[C@@H]2O[C@H](CO)[C@@H](O)[C@H](O)[C@H]2O)c(CCC(=O)OC[C@H]2O[C@@H](Oc3cc(OC)c(C4OC(=O)C(C)(O)C4O)cc3CCC(=O)O)[C@H](O)[C@@H](O)[C@@H]2O)cc1C1OC(=O)C(C)(O)C1O (stereo partly drawn) | -1.59% [at 11.6 µM] (inactive)
9 | CC1CC(O)CC(C)(C)C1(O)CCO (stereo not drawn) | -4.71% (inactive)
10 | CC(=O)c1c(O)cc2c(c1C)C(=O)CC(O)C2 (stereo not drawn) | -18% (inactive)

Test system: PA-1
Test: as above
Conditions: Gynecologic cancer cell panel viability, ATPlite luminescence, 48 h; series mostly up to 57.5 µM; activity change, negative = cytotoxicity: at the top concentration
In short: as §1

Row | SMILES | activity change, negative = cytotoxicity
11 | CC1(C)CCC(C)(C)c2cc3c(cc21)Sc1ccccc1N=C3c1ccc(C(=O)O)cc1 | 2.09% (inactive)
12 | O=C(O)c1n[nH]c2c1C[C@H]1C[C@@H]21 | 6.88% (inactive)
13 | COc1cc(C2Oc3c(O)cc(CCCO)cc3C2CO)ccc1O[C@H]1O[C@H](C)[C@@H](O)[C@H](O)[C@@H]1O (stereo partly drawn) | 3.33% [at 25.3 µM] (inactive)
14 | CC(=C/C(=O)O)/C=C/[C@]1(O)[C@@]2(C)CO[C@]1(C)C[C@H](O[C@@H]1O[C@H](CO)[C@@H](O)[C@H](O)[C@H]1O)C2 | 5.39% [at 25.3 µM] (inactive)
15 | CC1(C)CC[C@]2(C(=O)O)CC[C@]3(C)C(=CCC4[C@@]5(C)C[C@H](O)[C@H](O[C@@H]6OC[C@H](O)[C@H](O)[C@H]6O)[C@@](C)(CO)C5CC[C@]43C)[C@@H]2C1 (stereo partly drawn) | -3.19% [at 25.3 µM] (inactive)
16 | C1CCN2CC3C[C@@H](CN4CCCC[C@@H]34)[C@H]2C1 | 35.1% (inactive)
17 | COc1ccc(C)c2sc(NC(=O)c3ccncc3)nc12 | -21.5% (inactive)
18 | CC(C)[C@@H](C)/C=C/[C@@H](C)[C@H]1CC[C@H]2C3=CC=C4C[C@@H](O)CC[C@]4(C)[C@H]3CC[C@]12C | 12.9% [at 25.3 µM] (inactive)
19 | COc1ccccc1CC(C(=O)O)N(C)C(=O)c1ccccc1 (stereo not drawn) | -6.74% [at 38.5 µM] (inactive)
20 | C=C1[C@@H]2[C@H]3OC(=O)C(=C)[C@@H]3CC[C@@](C)(O)[C@@H]2C[C@@H]1O[C@@H]1O[C@H](CO)[C@@H](O)[C@H](O)[C@H]1O | 24.9% [at 25.3 µM] (inactive)
21 | COCCCNCC1COc2ccccc2O1 (stereo not drawn) | 0.455% (inactive)
22 | COc1cc(/C=C/C(=O)OC2CC(OC(C)=O)C(OC(C)=O)C3C2CCC2C(=O)OC(c4ccoc4)CC23C)ccc1O[C@@H]1O[C@H](CO)[C@@H](O)[C@H](O)[C@H]1O (stereo partly drawn) | 18% [at 25.3 µM] (inactive)
23 | CO[C@@H]1CC[C@H](OC[C@]2(COC(=O)c3ccc(C)[nH]3)[C@H](OC(C)=O)CC[C@@]3(C)[C@@H]4CC=C(C)[C@@H](C5=C(O)C(=O)OC5O)[C@]4(C)CC[C@@H]32)O[C@H]1C (stereo partly drawn) | 0.761% [at 25.3 µM] (inactive)
24 | C=C1CCC2C(OC(=O)C2(O)COC(C)=O)C2C(=C)C(O)CC12 (stereo not drawn) | -2.98% [at 38.5 µM] (inactive)
25 | CC1=C2C=C(CO)C(CO)CCC2(C)CCC1=O (stereo not drawn) | 12.6% (inactive)
26 | C=C1[C@H]2CC[C@]3(O)[C@@](CC[C@@H]4[C@](C)(C(=O)O)CCC[C@]43C)(C2)[C@H]1OC(=O)/C(C)=C\C | 13.1% [at 25.3 µM] (inactive)
27 | O=C(O[C@H]1[C@@H]2C=CO[C@@H](O[C@@H]3O[C@H](CO)[C@@H](O)[C@H](O)[C@H]3O)[C@@H]2[C@@]2(CO)O[C@@H]12)c1ccc(O)cc1 | 11.2% [at 25.3 µM] (inactive)
28 | CC(C)(O)/C=C1/C(=O)C(C)(C)C(=O)C(C)(C)C1(O)O[C@@H]1O[C@H](COC(=O)c2cc(O)c(O)c(O)c2)[C@@H](O)[C@H](O)[C@H]1O (stereo partly drawn) | -8.15% [at 25.3 µM] (inactive)
29 | CN1CC[C@@H](NC(=O)Nc2ccc(C#N)cc2)C[C@@H]1c1nc2ccccc2[nH]1 | 6.75% (inactive)

Row | SMILES | activity change, negative = cytotoxicity
30 | C[C@H]1[C@H](C)CC[C@]2(C(=O)O[C@@H]3O[C@H](CO)[C@@H](O)[C@H](O)[C@H]3O)CC[C@]3(C(=O)O)C(=CCC4[C@@]5(C)CC[C@H](O[C@@H]6O[C@H](CO)[C@@H](O)[C@H](O)[C@H]6O)C(C)(C)C5CC[C@]43C)[C@H]12 (stereo partly drawn) | 5.91% [at 11.6 µM] (inactive)
31 | c1nc(NC2CCCCCC2)c2cc(CNC[C@H]3CCCO3)sc2n1 | -2.15% (inactive)
32 | CCNC(=O)[C@H]1O[C@H](n2cnc3c(NCC(c4ccccc4)c4ccccc4)nc(C(=O)NCCNC(=O)NC4CCN(c5ccccn5)CC4)nc32)[C@H](O)[C@@H]1O | 9.68% (inactive)
33 | CC1CC(=O)C2=C(O1)OC1(C)CCC3C(C)(C)C=CC(=O)C3(C)C1C2 (stereo not drawn) | 2.42% [at 38.5 µM] (inactive)
34 | COc1ncc(-c2ccc3c(Nc4cc(Oc5cc(F)cc(F)c5)cc(C(=O)O)c4)c(S(=O)(=O)NC4CC4)cnc3c2)c(OC)n1 | 16% (inactive)
35 | CC(=O)O[C@@H]1[C@H]2[C@@H](OC(=O)c3ccccc3)[C@@H](C)C[C@]2(O)[C@H](OC(C)=O)[C@@]2(C)[C@@H]3CC(C)(C)C(=O)[C@]3(OC(C)=O)C[C@@]12C | 1.86% [at 25.3 µM] (inactive)
36 | COc1ccc(/C=C/C(=O)O[C@@H]2[C@@H](OC(C)=O)[C@@H](OC(C)=O)[C@H](O[C@H]3[C@@H]4C=CO[C@@H](O[C@@H]5O[C@H](CO)[C@@H](O)[C@H](O)[C@H]5O)[C@@H]4[C@@]4(CO)O[C@@H]34)O[C@H]2C)cc1O | 2.08% [at 25.3 µM] (inactive)
37 | CC1=CC(=O)OC(C)(CC(C)(O)C(=O)O)C1 (stereo not drawn) | -1.38% (inactive)
38 | O=C(OCc1cccc(O)c1O[C@@H]1O[C@H](CO)[C@@H](O)[C@H](O)[C@H]1O)C1(O)C(=O)C2C=CC1C1C=CC(=O)C(O)(C(=O)OCc3cccc(O)c3O[C@@H]3O[C@H](CO)[C@@H](O)[C@H](O)[C@H]3O)C21 (stereo partly drawn) | -3.46% [at 11.6 µM] (inactive)
39 | C[C@H]1[C@H](C)CC[C@]2(C(=O)O)CC[C@]3(C)C(=CC[C@@H]4[C@@]5(C)C[C@@H](O)[C@H](O)[C@@](C)(CO)[C@@H]5CC[C@]43C)[C@H]12 | -3.53% (inactive)
40 | COc1cc(C[C@H]2COC(=O)[C@@H]2Cc2ccc(O)c(OC)c2)ccc1O | 4.36% [at 38.5 µM] (inactive)
41 | COC(=O)C1=CO[C@@H](O[C@@H]2O[C@H](CO)[C@@H](O)[C@H](O)[C@H]2O)[C@@H]2[C@@](C)(O)[C@@H](O)C[C@]12O | -7.09% [at 25.3 µM] (inactive)
42 | C/C(=C\CCC(C)(O)c1ccc(C)cc1)C(=O)O (stereo not drawn) | -3.46% (inactive)
43 | C/C=C(\C)C(=O)O[C@H]1[C@H](O)[C@]2(COC(C)=O)[C@H](O)C[C@]3(C)C(=CCC4[C@@]5(C)CC[C@H](O[C@@H]6O[C@H](C(=O)O)[C@@H](O[C@@H]7O[C@H](CO)[C@@H](O)[C@H](O)[C@H]7O)[C@H](O)[C@H]6O[C@@H]6O[C@H](CO)[C@@H](O)[C@H](O)[C@H]6O)[C@](C)(CO)C5CC[C@]43C)[C@@H]2CC1(C)C (stereo partly drawn) | 25.1% [at 11.6 µM] (inactive)
44 | COC1=Cc2c(nc3n(c2=O)C(C)C(=O)NC3(O)C(C)C)OC=C1 (stereo not drawn) | -7.4% [at 38.5 µM] (inactive)
45 | COc1c(C(CC(C)C)OC(C)=O)ccc(Oc2c(O)cc(C)cc2/C=C/C(C)=O)c1C(=O)O (stereo not drawn) | -2.28% [at 25.3 µM] (inactive)
46 | COc1cc(O[C@@H]2O[C@H](CO)[C@@H](O)[C@H](O)[C@H]2O)c(CCC(=O)OC[C@H]2O[C@@H](Oc3cc(OC)c(C4OC(=O)C(C)(O)C4O)cc3CCC(=O)O)[C@H](O)[C@@H](O)[C@@H]2O)cc1C1OC(=O)C(C)(O)C1O (stereo partly drawn) | -4.41% [at 11.6 µM] (inactive)
47 | CC1CC(O)CC(C)(C)C1(O)CCO (stereo not drawn) | -2.74% (inactive)
48 | CC(=O)c1c(O)cc2c(c1C)C(=O)CC(O)C2 (stereo not drawn) | 0.209% (inactive)
